The results in this text go back to PubChem BioAssay (EPA / NIEHS).

Read-out in assay [1]: TIMP metallopeptidase inhibitor 1 (TIMP1), TIMP1 (gene 7076)
The assay can be described thus: BSK_hDFCGF_TIMP1: BioMAP Diversity Plus: hDFCGF Assay for TIMP metallopeptidase inhibitor 1 (TIMP1) Biomarker Activity (AID 2283062). As to conditions: primary human foreskin fibroblasts; actives raise or lower the signal. Summed up:
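Bidirectional curve fitting against DMSO baseline yielded this endpoint, based on ELISA detection of TIMP-1 in primary human foreskin fibroblasts exposed to compound for 24 h.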

Read-out in assay [2]: Monokine induced gamma interferon (MIG), CXCL9 (gene 4283)
Put plainly: BSK_hDFCGF_MIG: BioMAP Diversity Plus: hDFCGF Assay for Monokine induced gamma interferon (MIG) Biomarker Activity (AID 2283063). Particulars: primary human foreskin fibroblasts; actives raise or lower the signal. Summed up: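 Endpoint derived by bidirectional fitting relative to DMSO; MIG quantified via ELISA in primary human foreskin fibroblasts harvested 24 h after dosing.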

Read-out in assay [3]: Matrix Metallopeptidase 1 (MMP1), MMP1 (gene 4312)
Put plainly: BSK_hDFCGF_MMP1: BioMAP Diversity Plus: hDFCGF Assay for Matrix Metallopeptidase 1 (MMP1) Biomarker Activity (AID 2283064). Particulars: primary human foreskin fibroblasts; actives raise or lower the signal. Summed up: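 Primary human foreskin fibroblasts in the hDFCGF system were dosed with test chemical, and MMP1 was measured by ELISA 24 h later. Values come from bidirectional curve fitting against the DMSO baseline.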

Read-out in assay [4]: Vascular cell adhesion molecule 1 (VCAM1), VCAM1 (gene 7412)
Put plainly: BSK_hDFCGF_VCAM1: BioMAP Diversity Plus: hDFCGF Assay for Vascular cell adhesion molecule 1 (VCAM1) Biomarker Activity (AID 2283065).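 On AC50: VCAM-1 protein level quantified by ELISA after 24 h chemical exposure.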 Particulars: primary human foreskin fibroblasts; actives raise or lower the signal. Summed up: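 Measured after 24 h chemical treatment of primary human skin fibroblasts, VCAM-1 was detected by ELISA and concentration-response analysed in both directions versus DMSO vehicle.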

Read-out in assay [5]: Plasminogen activator inhibitor-1 (PAI1), SERPINE1 (gene 5054)
Put plainly: BSK_hDFCGF_PAI1: BioMAP Diversity Plus: hDFCGF Assay for Plasminogen activator inhibitor-1 (PAI1) Biomarker Activity (AID 2283066). Particulars: primary human foreskin fibroblasts; actives raise or lower the signal. The method, boiled down: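 Primary dermal fibroblasts (human foreskin), hDFCGF system; compound 24 h; PAI-1 by ELISA; bidirectional fit vs DMSO control.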

Read-out in assay [6]: Intercellular Adhesion Molecule 1 (ICAM1), ICAM1 (gene 3383)
Put plainly: BSK_KF3CT_ICAM1: BioMAP Diversity Plus: KF3CT Assay for Intercellular Adhesion Molecule 1 (ICAM1) Biomarker Activity (AID 2283067). Particulars: primary human keratinocytes with fibroblasts; actives raise or lower the signal. The method, boiled down: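 Bidirectional curve fitting against a DMSO baseline was applied to ICAM-1 ELISA signal from primary human skin co-cultures harvested 24 h after treatment, with SRB staining of parallel wells for overt cytotoxicity.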

Read-out in assay [7]: Interferon-gamma inducible Protein 10 (IP10), CXCL10 (gene 3627)
Put plainly: BSK_KF3CT_IP10: BioMAP Diversity Plus: KF3CT Assay for Interferon-gamma inducible Protein 10 (IP10) Biomarker Activity (AID 2283068). As to conditions: primary human keratinocytes with fibroblasts; actives raise or lower the signal. The method, boiled down: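 ELISA read-out of IP-10 after 24 h chemical dosing of human skin primary co-culture (keratinocytes, foreskin fibroblasts). Gain or loss of signal relative to DMSO, bidirectional curve fit.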

The nature of assay [8]: BSK_KF3CT_SRB: Viability Assessment in the BioMAP Diversity Plus: KF3CT Assay (AID 2283069).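 Further: total protein by sulforhodamine B staining as a cytotoxicity measure; read 24 h after compound addition.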 As to conditions: primary human keratinocytes with fibroblasts. The method, boiled down: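 Human primary keratinocyte plus foreskin fibroblast co-culture exposed to chemicals for 24 h. Total protein measured by 0.1% sulforhodamine B staining after 10% TCA fixation, read at 560 nm; bidirectional fitting versus DMSO baseline.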

Read-out in assay [9]: Interleukin-1 alpha (IL1a), IL1A (gene 3552)
Put plainly: BSK_KF3CT_IL1a: BioMAP Diversity Plus: KF3CT Assay for Interleukin-1 alpha (IL1a) Biomarker Activity (AID 2283070). Particulars: primary human keratinocytes with fibroblasts; actives raise or lower the signal. Summed up:
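Human keratinocyte plus foreskin fibroblast primary co-culture, sampled 24 h after chemical dosing. IL-1a measured by ELISA; responses fitted bidirectionally against DMSO baseline (negative control), so gain or loss of signal both count.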

Read-out in assay [10]: TIMP metallopeptidase inhibitor 2 (TIMP2), TIMP2 (gene 7077)
The assay can be described thus: BSK_KF3CT_TIMP2: BioMAP Diversity Plus: KF3CT Assay for TIMP metallopeptidase inhibitor 2 (TIMP2) Biomarker Activity (AID 2283071). As to conditions: primary human keratinocytes with fibroblasts; actives raise or lower the signal. Summed up:
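Cells: human keratinocytes co-cultured with foreskin fibroblasts. Treat with chemical, 24 h. Measure TIMP-2 by ELISA; fit curves bidirectionally vs DMSO baseline.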

Read-out in assay [11]: Transforming growth factor beta 1 (TGFb1), TGFB1 (gene 7040)
The assay can be described thus: BSK_KF3CT_TGFb1: BioMAP Diversity Plus: KF3CT Assay for Transforming growth factor beta 1 (TGFb1) Biomarker Activity (AID 2283072). Particulars: primary human keratinocytes with fibroblasts; actives raise or lower the signal. Summed up:
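Primary human skin cells (keratinocytes, foreskin fibroblasts) were co-cultured, exposed to test chemical and sampled at 24 h. TGF-b1 levels were measured by ELISA and fitted bidirectionally relative to DMSO.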

Read-out in assay [12]: C-C motif chemokine 2 (Homo sapiens) (UniProt P13500)
Put plainly: BSK_KF3CT_MCP1: BioMAP Diversity Plus: KF3CT Assay for Monocyte Chemoattractant Protein 1 (MCP1/CCL2) Biomarker Activity (AID 2283073). As to conditions: primary human keratinocytes with fibroblasts; actives raise or lower the signal. The method, boiled down: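 Biomarker MCP-1 is measured by ELISA in primary human keratinocytes co-cultured with foreskin fibroblasts, 24 h after chemical treatment; DMSO serves as the negative control and activity baseline.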

Read-out in assay [13]: Matrix Metallopeptidase 9 (MMP9), MMP9 (gene 4318)
The assay can be described thus: BSK_KF3CT_MMP9: BioMAP Diversity Plus: KF3CT Assay for Matrix Metallopeptidase 9 (MMP9) Biomarker Activity (AID 2283074).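 On AC50: MMP9 protein level quantified by ELISA in the co-culture.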 As to conditions: primary human keratinocytes with fibroblasts; actives raise or lower the signal. Summed up: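 Keratinocyte plus foreskin fibroblast human primary skin co-culture was dosed with chemical and MMP-9 was quantified by ELISA 24 h later. Bidirectional curve fitting used DMSO as negative control and activity baseline.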

Read-out in assay [14]: urokinase plasminogen activator (uPA), PLAU (gene 5328)
The assay can be described thus: BSK_KF3CT_uPA: BioMAP Diversity Plus: KF3CT Assay for urokinase plasminogen activator (uPA) Biomarker Activity (AID 2283075). As to conditions: primary human keratinocytes with fibroblasts; actives raise or lower the signal. Summed up:
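Human keratinocyte plus foreskin fibroblast primary co-culture exposed to chemical for 24 h. uPA levels were quantified by ELISA, and activity was fitted bidirectionally against a DMSO negative-control baseline.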

Read-out in assay [15]: CD40, CD40 (gene 958)
Put plainly: BSK_LPS_CD40: BioMAP Diversity Plus: LPS Assay for CD40 Biomarker Activity (AID 2283076). Particulars: primary human HUVEC with PBMC; actives raise or lower the signal. The method, boiled down:
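Using a multiplexed primary human co-culture (umbilical vein endothelium plus PBMC), CD40 was read by ELISA 24 h after dosing, with cytotoxicity tracked by sulforhodamine B staining of parallel cultures and activity fitted bidirectionally versus DMSO.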

Read-out in assay [16]: E-selectin (Homo sapiens) (UniProt P16581)
Put plainly: BSK_LPS_Eselectin: BioMAP Diversity Plus: LPS Assay for Eselectin Biomarker Activity (AID 2283077). Particulars: primary human HUVEC with PBMC; actives raise or lower the signal. Summed up:
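Dose chemical onto LPS-driven HUVEC/PBMC co-culture; after 24 h, run ELISA for E-selectin; fit up- and down-going responses relative to DMSO control.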

Read-out in assay [17]: Interleukin-8 (IL8), CXCL8 (gene 3576)
Put plainly: BSK_LPS_IL8: BioMAP Diversity Plus: LPS Assay for Interleukin-8 (IL8) Biomarker Activity (AID 2283078). Particulars: primary human HUVEC with PBMC; actives raise or lower the signal. The method, boiled down: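 In this LPS system, chemical-treated human umbilical vein endothelium/PBMC co-cultures were harvested at 24 h for IL-8 ELISA.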

Assay [18] can be described thus: BSK_LPS_SRB: Viability Assessment in the BioMAP Diversity Plus: LPS Assay (AID 2283079).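 Further: total protein by sulforhodamine B absorbance as a cytotoxicity measure; measured one day after compound addition.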 Particulars: primary human HUVEC with PBMC. The method, boiled down: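 Cytotoxicity endpoint in human endothelial–PBMC co-culture: 24 h exposure, then SRB (0.1%) staining, 560 nm read.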
Read-out in assay [19]: Interleukin-1 alpha (IL1a), IL1A (gene 3552)
Put plainly: BSK_LPS_IL1a: BioMAP Diversity Plus: LPS Assay for Interleukin-1 alpha (IL1a) Biomarker Activity (AID 2283080). As to conditions: primary human HUVEC with PBMC; actives raise or lower the signal. The method, boiled down: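 Primary human HUVEC and PBMC co-culture stimulated with LPS is dosed and harvested at 24 h. Both increases and decreases in ELISA-measured IL-1a are scored relative to DMSO.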

Several values for one entry are separate records, joined by “and”; a condition that tells them apart may be missing. Identical values can stand only once. Some compounds were tested as several samples or in several runs, with calls that do not always agree. Activity calls are given as the source filed them. How the source made its calls: active means hit-call score of the fitted dose curve at least 0.9, where 1 is the maximum; inactive means score below 0.9.

E-selectin (Homo sapiens), sequence (P16581 whole entry, looked up): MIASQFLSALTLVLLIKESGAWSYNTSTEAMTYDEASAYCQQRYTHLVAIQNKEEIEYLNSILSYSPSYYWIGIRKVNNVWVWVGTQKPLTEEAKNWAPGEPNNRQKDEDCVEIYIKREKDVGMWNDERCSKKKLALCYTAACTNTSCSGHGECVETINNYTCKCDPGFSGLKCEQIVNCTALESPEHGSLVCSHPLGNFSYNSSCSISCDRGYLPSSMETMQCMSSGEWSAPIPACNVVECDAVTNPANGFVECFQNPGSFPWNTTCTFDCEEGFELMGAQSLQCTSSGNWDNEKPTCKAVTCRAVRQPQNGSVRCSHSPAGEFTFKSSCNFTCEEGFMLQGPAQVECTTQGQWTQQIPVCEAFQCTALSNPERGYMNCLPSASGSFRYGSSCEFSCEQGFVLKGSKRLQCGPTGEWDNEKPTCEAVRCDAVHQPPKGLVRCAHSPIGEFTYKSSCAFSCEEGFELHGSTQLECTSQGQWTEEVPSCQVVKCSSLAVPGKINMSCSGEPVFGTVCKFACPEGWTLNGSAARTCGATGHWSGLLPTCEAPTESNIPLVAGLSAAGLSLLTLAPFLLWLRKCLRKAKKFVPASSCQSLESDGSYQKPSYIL

In the case of `C=CCc1ccc2c(c1)OCO2`, the outcome in [1], in assay [2], in assay [3], in assay [4], in assay [5] and in assay [6] was inactive. Besides, the outcome in [7], in assay [8], in assay [9], in [10], in assay [11] and in [12] was inactive. Further, the result in assay [13], in assay [14], in [15], in assay [16], in assay [17] and in assay [18] was inactive. Also, the result in assay [19] was inactive.

`N#CC(Br)(Br)C(N)=O`: the result in assay [1], in assay [2], in assay [3], in assay [4], in [5] and in [6] was inactive. Moreover, the result in assay [7], in assay [8], in assay [9], in assay [10], in [11] and in [12] was inactive. Also, the outcome in assay [13], in [14], in assay [15], in assay [16], in assay [17] and in assay [18] was inactive. For the same compound, the result in [19] was inactive.

In the case of `CCNS(=O)(=O)C(F)(F)C(F)(F)C(F)(F)C(F)(F)C(F)(F)C(F)(F)C(F)(F)C(F)(F)F`, the half-maximal activity concentration (AC50) in [1] was 47.2 µM (active) and 53.5 µM (active); in assay [2] it was 19.3 µM (active) and 28.3 µM (active) and 36 µM (active); in assay [3], 49.2 µM (active) and 49.6 µM (active); in assay [4] it was 5.73 µM (active) and 13.5 µM (active); in assay [6], 46.2 µM (active); in assay [7] it was 20.9 µM (active) and 30.5 µM (active) and 43.7 µM (active). Further, the AC50 in [8] is 46.1 µM (active); in assay [9], 41.5 µM (active) and 47.7 µM (active); in assay [10], 48.2 µM (active) and 54.7 µM (active); in [11] it was 19.3 µM (active); in assay [12], 47.8 µM (active); in [13] it was 29.6 µM (active) and 40.2 µM (active) and 36.2 µM (active). The AC50 in [14] is 50.5 µM (active) and 47.5 µM (active); in assay [15], 46.1 µM (active) and 42.2 µM (active); in assay [17], 30 µM (active); in [18], 44.2 µM (active) and 46 µM (active). Besides, the result in [1], in assay [3], in assay [6], in assay [8], in assay [9] and in [10] was inactive. Moreover, the outcome in assay [12], in assay [14], in [15], in [16], in assay [17] and in assay [18] was inactive. The result in assay [19] was inactive.
